PubChem BioAssay (EPA / NIEHS)
The source made the active and inactive calls. How the source made its calls: active means hit-call score of the fitted dose curve at least 0.9, where 1 is the maximum; inactive means score below 0.9. Peptide text beside a SMILES is read from it.

Tests used:
[1] = IUF_NPC1b_proliferation_BrdU_72hr: Leibniz Research Institute for Environmental Medicine (IUF) 72-hour Neural Progenitor Cell Bromodeoxyuridine (BrdU) Proliferation Assay (NPC1b) (AID 2284207)
Method in brief: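 Proliferation of primary human neural progenitor cells: 72 h compound treatment at 37C, 5% CO2, pH 7.2-7.6, in EGF/FGF-containing medium. Readout is BrdU uptake (last 16 h) by chemiluminescent ELISA, normalised to DMSO.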

[2] = IUF_NPC1a_proliferation_area_72hr: Leibniz Research Institute for Environmental Medicine (IUF) 72-hour Neural Progenitor Cell Proliferation Area Assay (NPC1a) (AID 2284208)
Method in brief: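 Spheres of 0.3 mm are plated singly in growth-factor medium and exposed from day 0. After three days at 37C and 5% CO2, sphere area is measured by phase contrast imaging, with activity referenced to DMSO.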

[3] = IUF_NPC1_viability_72hr: Viability Assessment at 72 hours in the Leibniz Research Institute for Environmental Medicine (IUF) Neural Progenitor Cell Proliferation Assay (NPC1) (AID 2284209)
Method in brief: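 Each well receives one 0.3 mm progenitor sphere from fetal brain cortex; test chemical is added at plating and left three days. Viability comes from alamar blue fluorescence, multiplexed with LDH and BrdU readouts in the same well.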

[4] = CCTE_Mundy_HCI_Cortical_Synap_Neur_Matur_NeuriteSpotCountPerNeuriteLength: CCTE's Synaptogenesis and Neurite Maturation Assay in rat cortical cells for Neurite Spot Count per Neurite Length, Mundy Lab (AID 2284210)
Method in brief: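 Primary rat cortical neurons, compound exposure DIV 7–12, 288.33 h endpoint. Hoechst, anti-MAP2 and anti-synaptophysin labelling; neurite-associated puncta per neurite length scored by automated imaging relative to DMSO controls.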

[5] = CCTE_Mundy_HCI_Cortical_Synap_Neur_Matur_BPCount: CCTE's Synaptogenesis and Neurite Maturation Assay in rat cortical cells for Branch Point Count, Mundy Lab (AID 2284211)
Method in brief: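 Branch point number is quantified by automated imaging of fluorescently labelled neurites and synapses in rat primary cortical neurons exposed from DIV 7 to DIV 12. Activity is analysed relative to DMSO negative control.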

[6] = CCTE_Mundy_HCI_Cortical_NOG_NeuriteCount: CCTE's Neurite Outgrowth Assay in rat cortical cells for Neurite Count, Mundy Lab (AID 2284212);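 further: cells fixed about two days after chemical exposure began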
Method in brief: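 Neurite number per cell from high-content imaging of betaIII-tubulin immunostaining, with Hoechst nuclear counterstain.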

[7] = CCTE_Mundy_HCI_Cortical_NOG_NeuriteLength: CCTE's Neurite Outgrowth Assay in rat cortical cells for Neurite Length, Mundy Lab (AID 2284213)
Method in brief: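 Neurite length was read by high-content imaging of βIII-tubulin-labelled neurites in rat primary cortical cultures. Activity was fitted relative to DMSO.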

[8] = CCTE_Mundy_HCI_Cortical_Synap_Neur_Matur_NeuriteLength: CCTE's Synaptogenesis and Neurite Maturation Assay in rat cortical cells for Neurite Length, Mundy Lab (AID 2284214)
Method in brief: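 Neurite length in rat primary cortical cultures is imaged after MAP2, synaptophysin and Hoechst staining. Dosing starts DIV 7, ending DIV 12; DMSO serves as negative control and baseline.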

[9] = CCTE_Mundy_HCI_Cortical_Synap_Neur_Matur_NeuriteSpotCountPerNeuron: CCTE's Synaptogenesis and Neurite Maturation Assay in rat cortical cells for Neurite Spot Count per Neuron Count, Mundy Lab (AID 2284215)
Method in brief: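 Rat cortical primary cultures; AraC DIV 5 to arrest glia; dosing + media change DIV 7; fixed DIV 12. Anti-MAP2/anti-synaptophysin, Hoechst nuclei; HCI puncta count per neuron, positive fitting direction vs DMSO.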

[10] = TAMU_PeakParms_SingleDonor1434_Chronotropy: Texas A&M University (TAMU) 1.5-hr Human Induced Pluripotent Stem Cell (iPSC)-derived Cardiomyocytes Calcium (Ca+2) Flux Assay for Cardiotoxicity: Chronotropy (changes in peak frequency) (AID 2284217); settings: actives raise or lower the signal
Protocol: TAMU_PeakParms is a cell-based, multiplexed-readout assay that uses iPSC-derived cardiomyocytes with measurements taken at 1.5 hours after chemical dosing in a microplate: 384-well plate.TAMU_PeakParms_SingleDonor1434_Chronotopy is a phenotype derived from the peak.freq.avg parameter and uses an EC05 as its POD (5% increase in beat rate, compared to controls). Peak.Freq.Avg measures the average peak frequency, in beats per second, using Fluorescence intensity as a functional reporter from Calcium (Ca+2) flux assay technology. Before modeling, data is preprocessed to remove data points where there is a cessation of beating (where peak.freq.avg equals 0) to ensure the capture of the upwards response that isn't confounded by the drop in beat rate at higher concentrations and to ensure the drop in beat rate is captured before asystole, which is captured elsewhere.Data from the assay component TAMU_PeakParms_SingleDonor1434_Chronotropy was analyzed into 1 assay endpoint. This assay endpoint, TAMU_PeakParms_SingleDonor1434_Chronotropy_Negative, was analyzed with bidirectional fitting relative to DMSO as the negative control and baseline of activity. Using a type of functional reporter, gain or loss-of-signal activity can be used to understand changes in the cardiac function. […]

Compound	outcome [1]	outcome [2]	outcome [3]	outcome [4]	outcome [5]	outcome [6]	outcome [7]	outcome [8]	outcome [9]	outcome [10]	AC50 [1]
Cc1c(C(=O)c2c[nH]n(C)c2=O)ccc(S(C)(=O)=O)c1C1=NOCC1	inactive	inactive	inactive	inactive	inactive	inactive	inactive	inactive	inactive		
COC(=O)[C@H](Cc1ccccc1)NC(=O)[C@@H](N)CC(=O)O (H-Asp-Phe-OMe)				inactive	inactive	inactive	inactive	inactive	inactive	inactive	
CCCCNS(=O)(=O)c1ccccc1		inactive	inactive	inactive	inactive	inactive	inactive	inactive	inactive		11.9 µM (active)
Cc1noc(NS(=O)(=O)c2ccc(N)cc2)c1C				inactive	inactive	inactive	inactive	inactive	inactive		
